Results filed as inconclusive are left out. Entries that show only a call come without a potency. Unmarked numbers belong to inactive results. Calls of active or inactive are those of the source. Calls come from the whole dose curve; as a rule, active = well fitted cell-killing curve with a large enough effect in the repeat runs; inconclusive = weak or mixed curves, or effect the other way; inactive = flat fitted curve, though single readings scatter.
Experiment: qHTS RealTime-Glo MT Cell Viability Assay in HEK293 cells - 24 hour (AID 1224886); note: nearly all actives have a fitted effect of over 50% in size; for activity change, negative = cytotoxicity: top concentration of the series differs between compounds
Conditions: RealTime-Glo luminescence; series mostly up to 76.8 µM
Description: National Center for Advancing Translational Sciences [NCATS]
NIH Chemical Genomics Center [NCGC]
U.S. Environmental Protection Agency [EPA]
National Institutes of Environmental Health Sciences [NIEHS]
National Toxicology Program [NTP]
U.S. Food and Drug Administration [FDA]
Measure of cell viability is critical in the cell-base assay. Analysis of cell viability is necessary for the characterization of cell responses to cytotoxic drugs and environmental stress. A RealTime-Glo MT Cell Viability Assay to monitor cell viability in real time of continues cell culture during 40 hours of compound treatment was used to screen Tox21 10K library compounds in Hek293 cells. The RealTime-Glo MT Cell Viability Assay is a nonlytic, homogeneous, bioluminescent method to measure cell viability in real time using a simple, plate-based method. The assay involves adding NanoLuc luciferase and a cell-permeant prosubstrate to cells in culture. Viable cells reduce the proprietary prosubstrate to generate a substrate for NanoLuc luciferase. This substrate diffuses from cells into the surrounding culture medium, where it is rapidly used by the NanoLuc Enzyme to produce a luminescent signal. The signal correlates with the number of viable cells, making the assay well suited for cytotoxicity studies.
Tox21 Assay Protocol Summary:
The mixture of Hek293 cell suspension and reagents were dispensed at 600cells/6 ul/well in 1536-well tissue culture treated black solid bottom plates using a Multidrop dispenser. After the assay plates were incubated at a 37 C/5% CO2 incubator for 5 hours, 23 nL of compounds dissolved in DMSO, positive and negative controls was transferred to the assay plate by a pintool work station. The plates were incubated at 37 C for 40 hours. The luminescence intensity were measured at 0h, 8h, 16h, 24h, 32h and 40h time points using ViewLux plate reader during compound treatment.
Potency is the fitted concentration of half-maximal effect.

Q: With C/C(=N\[Si](C)(C)C)O[Si](C)(C)C as the compound, how does the Potency read?
A: inactive

Q: Which Potency does the source give for Cn1ccnc1 here?
A: inactive

Q: With S=C1NC=NC2N=CNC12 (stereo not given) as the compound, how does the Potency read?
A: 21.9 µM (active)

Q: For NCc1cccc(C2CCN(C(=O)c3ccc(C#Cc4ccccc4F)o3)CC2)c1, which Potency is on record?
A: 54.9 µM (active)

Q: With O=C(c1ccccc1)c1ccc(Cl)cc1 as the compound, how does the Potency read?
A: inactive

Q: With CCOc1nc(F)cc2nc(S(=O)(=O)Nc3c(Cl)cccc3C(=O)OC)nn12 as the compound, how does the Potency read?
A: inactive

Q: For CCN(CCC#N)c1ccc(N=Nc2ccc([N+](=O)[O-])cc2)cc1, which Potency is on record?
A: inactive

Q: Which Potency does the source give for CN(C)CCOc1ccc(/C(=C(/CCCl)c2ccccc2)c2ccccc2)cc1 here?
A: 40.9 µM (active)

Q: Which Potency does the source give for CN[C@H]1CC[C@@H](c2ccc(Cl)c(Cl)c2)c2ccc(S(N)(=O)=O)cc21 here?
A: 21.9 µM (active)

Q: Which Potency does the source give for CCCCCCCCCC[N+](C)(CCCCCCCCCC)CCC[Si](OC)(OC)OC here?
A: 24.5 µM (active)

Q: Which Potency does the source give for O=C(NCc1ncc(C(F)(F)F)cc1Cl)c1c(Cl)cccc1Cl here?
A: 21.9 µM (active)

Q: Which Potency does the source give for CCCCCN=C(N)N/N=C/c1c[nH]c2ccc(OC)cc12 here?
A: 4.77 µM (active)

Q: Which Potency does the source give for Cc1ccc2sc3cccc(C)c3c2c1 here?
A: inactive

Q: Which Potency does the source give for CC(C)C(=O)C(C)C here?
A: inactive

Q: With NC(=O)c1ccccc1Cl as the compound, how does the Potency read?
A: inactive

Q: Which Potency does the source give for Nc1ccc(F)c([N+](=O)[O-])c1 here?
A: inactive

Q: Which Potency does the source give for C[C@H]1O[C@@H](O[C@H]2CC[C@@]3(C)[C@H](CC[C@@H]4[C@@H]3C[C@@H](O)[C@]3(C)[C@@H](C5=CC(=O)OC5)CC[C@]43O)C2)C[C@H](O)[C@@H]1O[C@H]1C[C@H](O)[C@H](O[C@H]2C[C@H](O)[C@H](O[C@@H]3O[C@H](CO)[C@@H](O)[C@H](O)[C@H]3O)[C@@H](C)O2)[C@@H](C)O1 here?
A: 0.268 µM (active)

Q: With CCCCCCCC/C=C\CCCCCCCC(=O)N(CCO)CCO as the compound, how does the Potency read?
A: 43.5 µM (active)

Q: With SC1CCCCC1 as the compound, how does the Potency read?
A: inactive

Q: Which Potency does the source give for c1ccc2occc2c1 here?
A: inactive

Q: Which Potency does the source give for CSc1nnc(C(C)(C)C)c(=O)[nH]1 here?
A: inactive

Q: With C=C(C)CCO as the compound, how does the Potency read?
A: inactive

Q: For CC(C=O)c1ccccc1 (stereo not given), which Potency is on record?
A: inactive

Q: For CC/C=C\C/C=C\C/C=C\CCCCCCCC(=O)OC, which Potency is on record?
A: inactive

Q: For COc1cc(C(C)C)ccc1C, which activity change, negative = cytotoxicity is on record?
A: 0.818% [at 15.8 µM]

Q: For [Cl][Dy]([Cl])[Cl], which Potency is on record?
A: inactive

Q: For c1ccc(-c2ccc(C(c3ccccc3)n3ccnc3)cc2)cc1 (stereo not given), which Potency is on record?
A: 30.1 µM (active)

Q: Which Potency does the source give for Nc1cc([N+](=O)[O-])ccc1Cl here?
A: inactive

Q: Which Potency does the source give for Clc1cccc(Cl)n1 here?
A: inactive

Q: With CC(C)(C)c1ccc(OC2CCCCC2O)cc1 (stereo not given) as the compound, how does the Potency read?
A: 54.9 µM (active)

Q: Which Potency does the source give for CCOC(=O)OC(=O)OCC here?
A: inactive

Q: With CN1CCN(c2ccccc2/C=C2\SCCN(c3ccc(Cl)c(Cl)c3)C2=O)CC1 as the compound, how does the Potency read?
A: 12.3 µM (active)

Q: For CCC(O)CO (stereo not given), which Potency is on record?
A: inactive

Q: Which Potency does the source give for Nc1ccc(Oc2cccc(Oc3ccc(N)cc3)c2)cc1 here?
A: inactive

Q: Which Potency does the source give for COCCC(=O)OC here?
A: inactive

Q: Which Potency does the source give for Cc1cc(Br)ccc1NC(=O)CCl here?
A: 30.9 µM (active)

Q: Which Potency does the source give for CCCCCCCCc1ccc(Nc2ccc(CCCCCCCC)cc2)cc1 here?
A: inactive

Q: Which Potency does the source give for Cc1cc(C)c(O)c(C(C)(C)C)c1 here?
A: inactive

Q: Which Potency does the source give for Nc1ccc(Cl)c([N+](=O)[O-])c1 here?
A: inactive

Q: For COc1cccc(-c2ccc(/C=C\CN3CCCCCC3)cc2Cl)c1, which Potency is on record?
A: 43.4 µM (active)

Reference: PubChem BioAssay (Tox21)
